# Measurements: PubChem BioAssay
# A number with no mark means an inactive call. For part of these data: Results with a measured potency or affinity are listed apart. The source made the active and inactive calls. Unless noted, how the calls were made is not given here.
# Key:
# [1] = antimalarial activity against Dd2 strain (AID 2302;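 active means growth inhibition above 50% at the single 2 µM test dose, taken to imply half-maximal potency below 2 µM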;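 further: 0% = DMSO untreated growth and 100% = chloroquine plus artemisinin killed control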); settings: P. falciparum Dd2 in RBCs, LDH growth readout, 72 h; at 2 µM; active compounds read high
# [2] = target: L-lactate dehydrogenase (Plasmodium falciparum (isolate CDC / Honduras)) (UniProt Q27743); experiment: PfLDH activity inhibition – cell lysate, 3D7 strain, counter-screen for P. falciparum growth inhibition project (AID 2304);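 further: 0% = vehicle and 100% = reference inhibitor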; settings: P. falciparum 3D7 crude extract, LDH APAD/NBT absorbance; at 2 µM; active compounds read high
# [3] = inhibition of 3D7 malaria parasite growth – strain 3D7 (AID 2306);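 further: 0% = DMSO wells and 100% = chloroquine plus artemisinin control wells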; settings: P. falciparum 3D7 erythrocytic growth, LDH absorbance, 72 h; at 2 µM; active compounds read high
# [4] = target: Calcium-dependent protein kinase 1 (Plasmodium falciparum (isolate 3D7)) (UniProt P62344); experiment: PfCDPK1 kinase inhibitors, biochemical, TCAMS library (AID 1159585; cut-off not given, nearly all actives have IC50 up to about 0.98 µM;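 further: inhibitors leave more ATP so luminescence rises with inhibition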); settings: recombinant PfCDPK1, Kinase-Glo ATP depletion luminescence
# [5] = target: Plasmodium falciparum protein kinase 6 (PK6, PF3D7_1337100) (UniProt Q8IDW1); experiment: PfPK6 kinase inhibitors, biochemical, TCAMS library (AID 1159586); settings: recombinant PfPK6, Kinase-Glo ATP depletion luminescence
# [6] = target: Protein kinase 7 (PK7), Plasmodium falciparum 3D7 (PF3D7_0213400) (UniProt Q7YTF7); experiment: inhibition of Plasmodium PK7 catalytic activity – biochemical, TCAMS antimalarial set, Kinase-Glo luminescence (AID 1159587); settings: recombinant PfPK7, Kinase-Glo ATP depletion luminescence
# [7] = target: Calcium-dependent protein kinase 4 (Plasmodium falciparum (isolate 3D7)) (UniProt Q8IBS5); experiment: PfCDPK4 kinase inhibitors, biochemical, TCAMS library (AID 1159588; cut-off not given, nearly all actives have IC50 up to about 0.91 µM); settings: recombinant PfCDPK4, Kinase-Glo ATP depletion luminescence
# [8] = human hepatoma cell viability loss – ATP luminescence, cytotoxicity control for P. falciparum antimalarial project, primary screen (AID 2303;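 active means inhibition above 50%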;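 further: 0% = DMSO wells and 100% = digitonin-killed cells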); settings: HepG2 viability, 24-48 h, at 10 µM, active compounds read high
# Sequence of Plasmodium falciparum protein kinase 6 (PK6, PF3D7_1337100) (Q8IDW1 1-305): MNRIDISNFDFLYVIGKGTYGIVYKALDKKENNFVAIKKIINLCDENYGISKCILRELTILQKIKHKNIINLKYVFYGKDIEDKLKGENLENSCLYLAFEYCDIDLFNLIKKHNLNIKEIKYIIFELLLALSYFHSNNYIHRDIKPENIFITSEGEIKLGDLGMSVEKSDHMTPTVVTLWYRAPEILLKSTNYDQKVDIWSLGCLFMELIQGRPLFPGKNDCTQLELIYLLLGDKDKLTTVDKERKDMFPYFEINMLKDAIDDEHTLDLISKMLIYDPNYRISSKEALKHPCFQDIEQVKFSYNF
# Sequence of Calcium-dependent protein kinase 4 (Plasmodium falciparum (isolate 3D7)) (Q8IBS5 whole entry, looked up): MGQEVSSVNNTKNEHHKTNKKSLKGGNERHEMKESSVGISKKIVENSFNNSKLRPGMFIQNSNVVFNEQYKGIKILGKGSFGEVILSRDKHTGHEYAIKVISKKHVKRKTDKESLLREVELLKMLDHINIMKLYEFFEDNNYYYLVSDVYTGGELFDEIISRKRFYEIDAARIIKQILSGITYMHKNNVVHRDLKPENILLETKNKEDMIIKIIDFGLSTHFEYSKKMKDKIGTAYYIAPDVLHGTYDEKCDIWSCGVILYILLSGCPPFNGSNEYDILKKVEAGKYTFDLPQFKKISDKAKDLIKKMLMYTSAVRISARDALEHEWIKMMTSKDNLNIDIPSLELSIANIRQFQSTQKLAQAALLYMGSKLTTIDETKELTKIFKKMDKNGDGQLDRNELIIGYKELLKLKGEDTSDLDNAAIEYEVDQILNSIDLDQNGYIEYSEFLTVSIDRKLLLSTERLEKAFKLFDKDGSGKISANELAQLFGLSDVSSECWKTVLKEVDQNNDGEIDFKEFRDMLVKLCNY
# Sequence of Protein kinase 7 (PK7), Plasmodium falciparum 3D7 (PF3D7_0213400) (Q7YTF7 1-343): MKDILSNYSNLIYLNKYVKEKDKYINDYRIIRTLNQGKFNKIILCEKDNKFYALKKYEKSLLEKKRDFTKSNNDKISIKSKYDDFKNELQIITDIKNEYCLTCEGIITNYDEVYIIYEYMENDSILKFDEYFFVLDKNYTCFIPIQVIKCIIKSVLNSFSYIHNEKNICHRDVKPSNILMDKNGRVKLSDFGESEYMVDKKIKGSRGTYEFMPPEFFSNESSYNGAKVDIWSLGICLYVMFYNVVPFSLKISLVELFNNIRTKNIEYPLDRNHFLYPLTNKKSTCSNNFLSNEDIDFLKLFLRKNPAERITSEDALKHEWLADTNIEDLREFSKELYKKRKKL
# Sequence of Calcium-dependent protein kinase 1 (Plasmodium falciparum (isolate 3D7)) (P62344 whole entry, looked up): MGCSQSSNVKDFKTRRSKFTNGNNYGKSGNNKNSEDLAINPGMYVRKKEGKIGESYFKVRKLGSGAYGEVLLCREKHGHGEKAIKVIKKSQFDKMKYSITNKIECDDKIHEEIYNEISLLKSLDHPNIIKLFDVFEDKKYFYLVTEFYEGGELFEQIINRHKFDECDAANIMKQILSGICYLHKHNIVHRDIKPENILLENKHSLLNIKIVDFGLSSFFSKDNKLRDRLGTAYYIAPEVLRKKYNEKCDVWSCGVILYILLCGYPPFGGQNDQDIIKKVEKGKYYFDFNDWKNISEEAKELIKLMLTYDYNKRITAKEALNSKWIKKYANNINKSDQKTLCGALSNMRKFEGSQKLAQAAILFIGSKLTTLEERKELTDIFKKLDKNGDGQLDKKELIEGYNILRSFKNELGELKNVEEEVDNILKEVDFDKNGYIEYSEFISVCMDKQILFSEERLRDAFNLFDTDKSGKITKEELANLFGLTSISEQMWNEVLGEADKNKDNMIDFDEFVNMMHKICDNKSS
# Sequence of L-lactate dehydrogenase (Plasmodium falciparum (isolate CDC / Honduras)) (Q27743 whole entry, looked up): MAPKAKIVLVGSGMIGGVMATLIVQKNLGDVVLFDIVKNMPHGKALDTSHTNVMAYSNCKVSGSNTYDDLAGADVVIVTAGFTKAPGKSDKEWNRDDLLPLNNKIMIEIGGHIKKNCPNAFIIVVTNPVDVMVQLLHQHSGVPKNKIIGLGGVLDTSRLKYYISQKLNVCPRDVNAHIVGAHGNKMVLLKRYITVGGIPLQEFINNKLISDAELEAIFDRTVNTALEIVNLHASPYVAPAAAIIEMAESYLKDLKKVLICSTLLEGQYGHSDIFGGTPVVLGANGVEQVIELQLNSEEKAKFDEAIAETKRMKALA
Structure (SMILES),growth inhibition [1],inhibition [2] [%],growth inhibition [3],outcome [4],outcome [5],outcome [6],outcome [7],inhibition [8]
CC(C)(C)c1ccc(-c2nnc(N)nc2N)cc1,-4%,-4,92% (active),inactive,inactive,inactive,inactive,
COc1ccc(-c2ccc(NC(=O)c3cccc(Cl)c3)cc2)cc1CN1CCCN(C)CC1,50% (active),8,95% (active),inactive,inactive,inactive,inactive,48%
O=C(Nc1ccc(N2CCC(Nc3ccccn3)CC2)cc1)c1cnc(Cl)c(Cl)c1,1%,0,83% (active),inactive,inactive,inactive,inactive,46%
c1ccc2c(CNCCCN3CCN(CCCNCc4c5ccccc5cc5ccccc45)CC3)c3ccccc3cc2c1,100% (active),0,101% (active),inactive,inactive,inactive,inactive,
O=C(NC1CCCCC1)N(Cc1cccc(-c2ccc(CNCCc3ccccc3)cc2)c1)C1CCN(Cc2ccccc2)CC1,93% (active),4,93% (active),inactive,inactive,inactive,inactive,61% (active)
COc1cc(Cc2cnc(N)nc2N)cc(OCCCC#N)c1OC,-1%,-3,86% (active),inactive,inactive,inactive,inactive,
CCCCN(CCCC)Cc1cc(N(C)c2ccc([N+](=O)[O-])cn2)ccc1O,98% (active),7,98% (active),inactive,inactive,inactive,inactive,
CN1CCC[C@H]1COc1ccc(CN2CC[C@H](NC(=O)c3ccc(Cl)c(Cl)c3)C2)cc1Br,20%,-1,101% (active),inactive,inactive,inactive,inactive,81% (active)
Nc1nc(N)c2c(ccc3c2ccn3Cc2ccc(Br)cc2)n1,98% (active),-13,101% (active),inactive,inactive,inactive,inactive,
COc1cc(Cc2cnc(N)nc2N)cc(OCCCS(=O)(=O)O)c1OC,-6%,1,88% (active),inactive,inactive,inactive,inactive,
C=CCNC(=O)C(C)c1ccc2cc(OC)ccc2c1 (stereo unspecified),90% (active),1,92% (active),inactive,inactive,inactive,inactive,4%
CCCN1CCN(CC(O)CNC(=O)Nc2ccc(Cl)cc2)CC1 (stereo unspecified),100% (active),-3,100% (active),inactive,inactive,inactive,inactive,6%
CCCCCCCCCC(=O)NCC1CC(Br)=NO1 (stereo unspecified),42%,-7,87% (active),inactive,inactive,inactive,inactive,
Nc1ncc(-c2ccc(S(=O)(=O)Nc3ccc(C(=O)N[C@@H](CCC(=O)O)C(=O)O)cc3)cc2)c(=O)[nH]1,0%,-3,99% (active),inactive,inactive,inactive,inactive,
Cn1c(NC(=O)C2CCC(CNC(=O)c3ccc(O)c(-c4cccc([N+](=O)[O-])c4)c3)CC2)nc2ccccc21 (stereo unspecified),97% (active),-5,95% (active),inactive,inactive,inactive,inactive,6%
CCc1ccc(Cc2cnc3nc(N)nc(N)c3c2C)cc1CC,-1%,6,97% (active),inactive,inactive,inactive,inactive,
COc1ccc2nccc([C@@H](O)CN3CCC(NCc4cc5ccccc5o4)CC3)c2c1,72% (active),4,96% (active),inactive,inactive,inactive,inactive,17%
CCN(CC)CCCC(C)Nc1ccnc2cc(C#N)ccc12 (stereo unspecified),80% (active),-1,100% (active),inactive,inactive,inactive,inactive,
CC(=O)Oc1c(Br)c(C)nc(C)c1-c1ccc(Oc2ccc(OC(F)(F)F)cc2)cc1,97% (active),-4,98% (active),inactive,inactive,inactive,inactive,
Nc1nc(N)c2c(n1)CCc1cc(Br)ccc1-2,4%,6,87% (active),inactive,inactive,inactive,inactive,
CCc1c(C)c(C#N)c2nc3ccccc3n2c1NCc1ccco1,90% (active),6,99% (active),inactive,inactive,inactive,inactive,-3%

Structure (SMILES),growth inhibition [1],inhibition [2] [%],growth inhibition [3],outcome [4],outcome [5],outcome [6],outcome [7],inhibition [8]
CN(C)CC1CCCN1Cc1ccccc1-c1cnn(C)c(=O)c1Oc1ccccc1F (stereo unspecified),27%,-1,95% (active),inactive,inactive,inactive,inactive,18%
O=C(Nc1ccc(CN2CCOCC2)cc1)c1ccc(-c2ccc(Br)cc2)o1,-4%,-2,92% (active),inactive,inactive,inactive,inactive,3%
FC(F)(F)c1ccc2nc(-c3ccc(-c4cccc(CNCc5ccccc5)c4)s3)[nH]c2c1,83% (active),-5,102% (active),inactive,inactive,inactive,inactive,15%
Cc1ccc(Cc2cccc3nc(N)nc(N)c23)cc1,0%,-2,92% (active),inactive,inactive,inactive,inactive,
COc1cc2c(cc1OC)CN(c1cc(N)c3cc(OC)c(OC)cc3n1)CC2,99% (active),-3,100% (active),inactive,inactive,inactive,inactive,23%
O=C(NC(=O)c1ccccc1)NC1CCN(c2ccnc3cc(Cl)ccc23)C1 (stereo unspecified),99% (active),-2,101% (active),inactive,inactive,inactive,inactive,32%
CCc1ccc(C2CCN(CCCCNC(=O)c3ccc(-c4ccc(C#N)cc4)cc3)CC2)c(OCCO)c1,61% (active),-4,94% (active),inactive,inactive,inactive,inactive,24%
CN1CCCN(Cc2cccc(-c3cccc(NS(=O)(=O)c4cccc5cccnc45)c3)c2)CC1,74% (active),-6,97% (active),inactive,inactive,inactive,inactive,21%
COc1ccc2nc3cc(Cl)ccc3c(Nc3ccc(Oc4ccc(Nc5c6ccc(Cl)cc6nc6ccc(OC)cc56)cc4)cc3)c2c1,93% (active),7,86% (active),inactive,inactive,inactive,inactive,
O=C(NC1CCC(N2CCC(c3ccccc3C(F)(F)F)CC2)CC1)c1cc2ccccc2[nH]1 (stereo unspecified),98% (active),-5,100% (active),inactive,inactive,inactive,inactive,80% (active)
CCN(CC)CCN(Cc1ccc(-c2ccc(C(F)(F)F)cc2)cc1)C(=O)c1ccc(-c2ccc(C#N)cc2)cc1,31%,-5,89% (active),inactive,inactive,inactive,inactive,38%
COc1ccc(Cc2cnc(N)nc2N)cc1OCCCOc1ccccc1,4%,6,91% (active),inactive,inactive,inactive,inactive,
CCCCCCCN1CC[C@@H](CCCc2ccnc3ccc(OC)cc23)[C@@H](CNC)C1,95% (active),-2,101% (active),inactive,inactive,inactive,inactive,25%
Cc1[nH]c(C)c(-c2ccc(Oc3ccc(Cl)cc3)cc2)c(=O)c1C,95% (active),-8,96% (active),inactive,inactive,inactive,inactive,
Cc1c(C(C)(C)C)ccc2nc(N)nc(N)c12,-2%,-1,89% (active),inactive,inactive,inactive,inactive,
CN(C)S(=O)(=O)n1ncc2c3c(N)nc(N)nc3ccc21,0%,-4,96% (active),inactive,inactive,inactive,inactive,
CC(C)Oc1ccc2ccccc2c1CNCCCCCCNCc1c(OC(C)C)ccc2ccccc12,90% (active),-7,99% (active),inactive,inactive,inactive,inactive,
COc1ccc(Cc2cnc3nc(N)nc(N)c3c2C)cc1OC,97% (active),-5,93% (active),inactive,inactive,inactive,inactive,
NC(N)=NC(=O)Nc1cc(F)c(Cl)c(Cl)c1,101% (active),2,101% (active),inactive,inactive,inactive,inactive,
CCNCCCC(C)Nc1ccnc2cc(Cl)ccc12 (stereo unspecified),-3%,0,100% (active),inactive,inactive,inactive,inactive,
